PLK1 PBD inh: blocks phosphopeptide binding to human PLK1 polo-box domain; P53350; Potency, µM, without a hit: max response, negative = inhibition, most hits filed as inhibitors; 2.8% of 360,000 active; Plk1 PBD binding of FITC phosphopeptide, fluorescence polarization; also: series mostly up to about 57 µM; % is scaled to controls: 0 for no effect and ±100 for the full control effect; nearly all actives have a fitted effect of over 65% in size
GLS inhibitor: inhibitors of human glutaminase (GLS). O94925. GLS enzymatic activity, qHTS titration. Potency, µM (doses to about 45.5 µM), without a hit: at the highest dose activity change, negative = inhibition, actives largely listed as inhibitors. 0.21% of 410,000 active; also: % is scaled to controls: 0 for no effect and ±100 for the full control effect
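hKGA in 45 mM KH2PO4 pH 8.2, 0.02% Tween-20 with pin-transferred compounds; 1 mM L-glutamine (stock) plus glutamate oxidase/HRP/Amplex Red coupling added. Fluorescence read initially and after 30 min at RT.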
PKM2 act: PKM2 (human) enzyme activation; 0.34% of 260,000 active; Potency, µM (highest dose often 57.5 µM), without a hit: at the top dose activation, hits mostly activators; purified PKM2, Kinase-Glo ATP luminescence, activation; response scale: 0% is enzyme alone, no compound; also: % is scaled to controls: 0 for no effect and ±100 for the full control effect; nearly all actives have a fitted effect of over 55% in size
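Purified hPK-M2 (>95% pure) converted ADP (0.1 mM final) to ATP with 0.5 mM PEP in 50 mM imidazole pH7.2, KCl, MgCl2, Tween 20, BSA; 1 h at room temperature. ATP detected by Kinase-Glo luminescence.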
VDR inhibitor: blocks the human vitamin D receptor | P11473 | VDR-SRC2-3 peptide fluorescence polarization, 2 h | Potency, µM, for the others: max response, negative = inhibition, hits mostly inhibitors | 0.93% of 400,000 active; also: % is scaled to controls: 0 for no effect and ±100 for the full control effect
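After 23 nl compound addition and a short centrifugation, plates sat for 2 hours at ambient temperature; polarization of fluorescence then indicated loss of VDR binding to peptide SRC2-3.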
GCN5L2 inh: blocks human GCN5L2 histone acetyltransferase | Q92830 | GCN5L2 HAT assay, ThioGlo1 CoA-SH fluorescence | Potency, µM (highest dose often 58.9 µM), inactives show at the highest dose activity change, negative = inhibition, hits mostly inhibitors | 0.21% of 390,000 active; also: % is scaled to controls: 0 for no effect and ±100 for the full control effect
Target sequence (Q92830 whole entry, looked up): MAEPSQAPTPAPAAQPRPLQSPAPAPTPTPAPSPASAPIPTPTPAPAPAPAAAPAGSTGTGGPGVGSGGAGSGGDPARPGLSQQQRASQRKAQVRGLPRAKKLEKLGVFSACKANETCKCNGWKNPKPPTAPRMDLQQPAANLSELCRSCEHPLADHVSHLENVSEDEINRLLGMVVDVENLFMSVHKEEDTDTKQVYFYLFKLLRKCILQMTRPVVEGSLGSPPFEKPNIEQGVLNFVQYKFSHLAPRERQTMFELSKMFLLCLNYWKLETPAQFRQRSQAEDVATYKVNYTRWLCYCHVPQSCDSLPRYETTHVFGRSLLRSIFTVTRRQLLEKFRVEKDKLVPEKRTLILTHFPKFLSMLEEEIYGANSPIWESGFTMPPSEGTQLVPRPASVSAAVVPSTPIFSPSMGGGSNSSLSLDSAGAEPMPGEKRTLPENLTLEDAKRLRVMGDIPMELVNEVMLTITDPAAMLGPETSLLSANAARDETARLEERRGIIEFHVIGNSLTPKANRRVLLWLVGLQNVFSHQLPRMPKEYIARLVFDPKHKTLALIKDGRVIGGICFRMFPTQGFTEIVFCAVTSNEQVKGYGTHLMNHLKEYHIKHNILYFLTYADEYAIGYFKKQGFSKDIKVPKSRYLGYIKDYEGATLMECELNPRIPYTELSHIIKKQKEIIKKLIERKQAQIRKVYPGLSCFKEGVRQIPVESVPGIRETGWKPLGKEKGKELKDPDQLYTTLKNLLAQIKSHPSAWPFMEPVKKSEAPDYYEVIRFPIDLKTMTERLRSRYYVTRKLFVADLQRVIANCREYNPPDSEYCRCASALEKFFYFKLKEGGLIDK
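GCN5L2 (20nM final) in 50mM HEPES, 0.1mM EDTA pH 7.5, 0.01% Tween-20 was preincubated 15 min at room temperature with compound, then given ThioGlo1 (50uM), H3(1-25) peptide (75uM) and acetyl-CoA (70uM); CoA-thiol fluorescence (Ex340/Em540) was read at 0 and 20 min.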
Mito fusion yeast: blocks mitochondrial division or promotes mitochondrial fusion; S. cerevisiae fusion-defective mutant growth rescue, CellTiterGlo 48 h; Potency, µM (doses to about 46.1 µM), for inactives: at the top dose growth rescue (activation), hits mostly activators; 0.23% of 320,000 active; AID 485298; also: % of control where 0% means no effect; nearly all actives have a fitted effect of over 45% in size
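Temperature-sensitive fusion-defective S. cerevisiae (e.g. fzo1-1, mgm1-5) were grown with compound in YPEG medium (3% ethanol, 3% glycerol) for 48 hours at 37C. Growth rescue was measured as viability by CellTiterGlo luminescence after 10 minutes at ambient.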
Starred values were filed as active, the others as inactive; ? = inconclusive; nt = not tested or not shown; [ ] = dose if it differs, or a comment. This is a sample that favours compounds with a hit; in the whole collection about 3.4% have one here. Calls follow the shape of the dose curve; as a rule, active = well fitted curve in the direction sought with a large enough effect; inconclusive = small, poorly fitted or top-dose-only effect, or another doubt; inactive = no such curve, though single readings can be large; an effect the other way counts as inactive or inconclusive. Potency is read from the fitted curve at half-maximal effect.

SMILES	PLK1 PBD inh	GLS inhibitor	PKM2 act	VDR inhibitor	GCN5L2 inh	Mito fusion yeast
O=C1Nc2ccccc2C(=O)N2CCC[C@@H]12	nt	nt	nt	-0.5%	nt	nt
Cc1ccc(NC(=O)CSc2nc3ccccc3c(=O)n2CCCC(=O)NCC2CCCO2)cc1 (stereo not drawn)	26.7µM*	0.4%	nt	-21.0%	3.2%	-2.9%
COc1ccc(CNC(=O)c2cc(C3CC3)nc3c2cnn3C(C)C)cc1	9.9%	-1.5%	nt	0.1%	-8.0%	-7.7%
CC(=O)N1CCCc2cc(S(=O)(=O)Nc3ccccc3C)ccc21	-4.1%	-0.2%	4.3%	-11.1%	-8.6%	4.6%
Cc1ccc(C)c(S(=O)(=O)n2nc(C)c(S(=O)(=O)N3CCCCCC3)c2C)c1	nt	-6.6%	nt	-3.1%	-14.5%	nt
COc1cc(C2Nc3ccc4ccccc4c3C3=C2C(=O)CC(C)(C)C3)ccc1OCC(=O)O (stereo not drawn)	3.4%	18.3%	-1.6%	-4.1%	-25.7%	1.0%
O=C(CN1C(=O)C2(SCC(=O)N2c2cccc(Cl)c2)c2ccccc21)NCc1ccccc1 (stereo not drawn)	nt	0.7%	nt	7.4%	-13.2%	nt
O=C(NCc1ccccc1)c1ccc2nccnc2c1	-4.1%	2.6%	-0.7%	-10.7%	-1.3%	-12.2%
CCOC(=O)C1CCCN(Cc2nc(N)nc(Nc3ccccc3OC)n2)C1 (stereo not drawn)	-6.6%	3.4%	-0.6%	-5.1%	3.1%	-9.6%
COc1cccc(/C=N/NC(=O)Cn2cnc3c2c(=O)n(C)c(=O)n3C)c1	23.8µM*	-7.3%	-0.3%	?	-7.1%	-4.3%
Cc1ccc(SC2=C(Sc3ccc(C)cc3)C(=O)c3ccccc3C2=O)cc1	1.68µM*	-6.1%	0.7%	?	2.6%	-13.1%
Cc1ccc2oc3c(c(=O)c2c1)C(c1ccc(OCC(N)=O)cc1)N(Cc1ccc2c(c1)OCO2)C3=O (stereo not drawn)	nt	1.5%	nt	-3.7%	-0.5%	nt
O=S(=O)(NNC(=S)Nc1ccc(S(=O)(=O)Nc2ncccn2)cc1)c1ccc(Br)cc1	-15.3%	10.0%	3.1%	8.8%	-27.7%	0.5%
COC(=O)Cc1ccc(NC(=O)c2ccc(Br)o2)cc1	-6.9%	-0.9%	-18.4%	-7.4%	-13.8%	0.4%
Nc1ccccc1N=Cc1ccc(-c2cccc(Cl)c2)o1	?	11.6%	28.2µM*	-8.4%	19.6%	1.3%
Cc1ccc(Cc2nc3ccccc3nc2SCC(=O)N2CCc3ccccc32)cc1	nt	-3.5%	nt	9.9%	2.1%	nt
CCn1c(CNC(=O)c2ccc(OC)cc2)nnc1SCC(=O)c1ccccc1	-11.3%	1.8%	-20.0%	?	-4.9%	10.7%
C[C@@H]1OC(Oc2ccccc2-c2cc(=O)c3c(O)cc(O)c([C@@H]4O[C@H](CO)[C@@H](O)[C@H](O)[C@H]4O)c3o2)[C@H](O)[C@H](O)[C@H]1O (stereo partly drawn)	nt	nt	nt	-2.5%	0.0%	nt
O=C(CSc1nccc(=O)[nH]1)N1CCN(c2ccccc2)CC1	16.8µM*	-0.2%	-4.7%	?	-11.4%	2.2%[9.22 µM]
CCOC(=O)/C(=C\c1c[nH]c2ccccc12)NC(C)=O	21.2µM*	5.4%	-7.5%	?	-9.7%	2.1%
COCCNc1nc(-c2ccc(N(C)C)cc2)nc2ccccc12	nt	nt	nt	79.4µM*	-13.2%	nt
Cc1ccc(NC(=S)NCc2ccc(F)cc2)c(C)c1	-0.3%	6.7%	-0.1%[11.5 µM]	4.5%	-12.7%	-12.7%
COc1ncc2nc(-c3ccc(F)cc3)c(=O)n(C3CC3)c2n1	nt	nt	nt	-3.3%	-0.3%	nt
CCCC(C)c1nnc(NC(=O)C2CC(=O)N(CCc3ccc(F)cc3)C2)s1 (stereo not drawn)	5.97µM*	?	-14.1%	?	-8.3%	3.7%
CN1CCN(c2ncc3nc(-c4cccc(C#N)c4)c(=O)n(CCC#N)c3n2)CC1	nt	nt	nt	2.7%	-28.1%	nt
SMILES	PLK1 PBD inh	GLS inhibitor	PKM2 act	VDR inhibitor	GCN5L2 inh	Mito fusion yeast
Cc1ccc(C)c(S(=O)(=O)N2CCN(C(=O)CSC(=S)N3CCCC3)CC2)c1	3.6%	2.3%	nt	-6.7%	-12.7%	2.0%
CCOC(=O)c1ccc(-n2c(N)c(C(=O)NCc3ccco3)sc2=S)cc1	23.8µM*	5.3%	?	?	-25.6%	-0.1%
CC(=O)Nc1ccc(S(=O)(=O)NNC(=O)c2cccc(Cl)c2)cc1	23.8µM*	25.0%	-16.1%	-6.0%	-8.3%	1.5%
Cc1cc(-n2c(C)cc(C(=O)CCl)c2C)no1	13.4µM*	-8.5%	0.9%	-8.2%	-1.8%	10.1%
CCCC1S/C(=N/N=C/c2cccs2)NC1=O (stereo not drawn)	16.8µM*	37.0%	1.4%	5.6%	19.8%	3.4%
CNC(=O)C1C(=S)NC(N)=C(C#N)C1c1ccccc1 (stereo not drawn)	26.7µM*	-26.1%	-4.8%	20µM*	3.6%	-0.2%
Cc1c(C(=O)O)cnc2c([N+](=O)[O-])cnn12	3.36µM*	?	7.3%	35.5µM*	-1.0%	-7.6%
Nc1ccnc2c1ncn2[C@@H]1O[C@H](CO)[C@@H](O)[C@H]1O	nt	nt	nt	-2.4%	0.9%	nt
c1cc(-c2nsc(-c3ccncc3)n2)ccn1	18.9µM*	-13.6%	-5.4%	?	-8.6%	11.7%
CC1CCCCN1c1ccc(N)cc1C(N)=O (stereo not drawn)	-10.4%	2µM*	5.9%	-2.0%	0.0%	11.4%
CC(=O)C(C(C)=O)C(NC(=O)c1cccnc1)(C(F)(F)F)C(F)(F)F	2.67µM*	?	5.2%	?	-19.9%	2.0%
CCn1cc([N+](=O)[O-])c(C(=O)N2N=C(c3ccc4ccccc4c3)CC2c2cc(Br)ccc2O)n1 (stereo not drawn)	1.0%	8.9%	1.2%	-6.2%	-7.0%	-2.9%
CCOC(=O)C1=C(C)N=c2s/c(=C/c3ccc(OCC(=O)O)cc3)c(=O)n2C1c1ccc(F)cc1 (stereo not drawn)	?	-9.9%	nt	70.8µM*	-21.2%	4.2%
Cc1csc(Nc2ccccc2)n1	29.9µM*	-18.4%	-6.5%	12.3%	1.7%	-6.2%
CCCSc1cc(NCCOC(=O)CCC)c([N+](=O)[O-])c2nonc12	16.8µM*	-3.4%	-0.1%	?	0.0%	?
Cn1c(=O)c2[nH]c(N=NNc3ccccc3F)nc2n(C)c1=O	-15.6%	-12.5%	15.2%	79.4µM*	-22.1%	2.0%

Source: PubChem (National Center for Advancing Translational Sciences (NCATS))
